Experimental data: PubChem BioAssay (NCATS)
Records with an inconclusive call do not appear. Values without a mark were called inactive. Calls come from the whole dose curve; as a rule, active = well fitted curve in the direction sought with a large enough effect; inconclusive = small, poorly fitted or top-dose-only effect, or another doubt; inactive = no such curve, though single readings can be large; an effect the other way counts as inactive or inconclusive.

What follows are compounds tested against Protein phosphatase 1D (Homo sapiens) (UniProt O15297) (assay: RapidFire Mass Spectrometry qHTS Assay for Modulators of WT P53-Induced Phosphatase 1 (WIP1) (AID 1347424;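 note: amount of dephosphorylated VEPPL-S-QETFS peptide product formed by WIP1; plate controls were DMSO wells for no effect and GSK830371 inhibitor control at 10 µM for full effect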)). Conditions: WIP1 dephosphorylation of phosphopeptide, RapidFire MS; series mostly up to 63 µM; activity change, negative = inhibition: at the top concentration.
Sequence of Protein phosphatase 1D (Homo sapiens) (O15297 whole entry, looked up): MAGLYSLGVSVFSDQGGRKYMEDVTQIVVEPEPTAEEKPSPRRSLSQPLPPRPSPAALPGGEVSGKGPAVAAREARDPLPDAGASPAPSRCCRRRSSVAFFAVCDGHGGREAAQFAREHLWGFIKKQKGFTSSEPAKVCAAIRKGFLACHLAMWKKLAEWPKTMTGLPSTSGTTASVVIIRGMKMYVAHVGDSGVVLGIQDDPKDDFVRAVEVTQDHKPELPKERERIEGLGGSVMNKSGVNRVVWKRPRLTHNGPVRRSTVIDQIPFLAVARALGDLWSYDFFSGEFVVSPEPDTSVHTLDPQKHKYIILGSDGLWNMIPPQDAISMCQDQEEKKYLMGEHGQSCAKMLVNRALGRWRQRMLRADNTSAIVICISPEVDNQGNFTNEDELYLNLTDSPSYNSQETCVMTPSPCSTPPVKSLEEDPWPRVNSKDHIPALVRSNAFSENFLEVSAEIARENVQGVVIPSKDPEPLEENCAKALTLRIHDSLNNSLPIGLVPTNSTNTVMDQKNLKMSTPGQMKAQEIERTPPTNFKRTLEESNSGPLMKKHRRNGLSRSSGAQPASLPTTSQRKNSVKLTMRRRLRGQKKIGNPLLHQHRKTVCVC
How it was run: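 Mass-spectrometric measurement of dephosphorylated peptide after a 5 min room-temperature reaction of 10 nM WIP1 with 2 uM phosphopeptide, following 1 h compound preincubation in 30 mM MgCl2 buffer.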

SMILES | activity change, negative = inhibition
C#C[C@]1(OC(C)=O)CC[C@H]2[C@@H]3CCC4=C[C@@H](OC(C)=O)CC[C@@H]4[C@H]3CC[C@@]21C | 30.3%
CN1[C@@H]2CC[C@H]1CC(OC(=O)c1c[nH]c3ccccc13)C2 (stereo partly drawn) | 9.05%
CCCCN1CCCC1C(=O)Nc1c(C)cc(C)cc1C (stereo not drawn) | 27.7%
O=C(O)CNC(=O)c1ccccc1 | 4.04%
COc1ccc(CCN2CCC(Nc3nc4ccccc4n3Cc3ccc(F)cc3)CC2)cc1 | 58.2%
CCCCCCCCCCCCCCNCCO | 48.9%
C[C@H]1[C@H](NC(=O)/C(=N/OC(C)(C)C(=O)O)c2csc(N)n2)C(=O)N1S(=O)(=O)O (stereo in doubt) | 0.656%
CC[C@@H](CO)NCCN[C@@H](CC)CO | 4.33%
C[C@]12C=CC(=O)C=C1[C@@H](F)C[C@@H]1[C@@H]2[C@@H](O)C[C@@]2(C)[C@H]1CC[C@]2(O)C(=O)CO | -9.46%
CCN(CC)CCOc1ccc(C(O)(Cc2ccc(Cl)cc2)c2ccc(C)cc2)cc1 (stereo not drawn) | 42.5%
C[C@]12CC[C@H]3[C@@H](CCC4=CC(=O)CC[C@@]43C)[C@@H]1CC[C@@H]2C(=O)CO | -0.801%
CCCCC(=O)O[C@]1(C(=O)CO)CC[C@H]2[C@@H]3CCC4=CC(=O)CC[C@]4(C)[C@H]3[C@@H](O)C[C@@]21C | 10.5%
COc1cc(C(=S)N2CCOCC2)cc(OC)c1OC | -0.233%
O=C(CCCN1CCC(O)(c2ccc(Br)cc2)CC1)c1ccc(F)cc1 | 9.34%
Cc1cccc(C)c1NC(=O)CN1CCN(CCCC(c2ccc(F)cc2)c2ccc(F)cc2)CC1 | 29.8%
CN(C)CCCOc1nn(Cc2ccccc2)c2ccccc12 | 29.1%
Nc1ccc(/C=C/c2ccc(N)cc2S(=O)(=O)O)c(S(=O)(=O)O)c1 | -4.22% [at 0.505 µM]

The compounds below were run against Protein phosphatase 1D (Homo sapiens) (UniProt O15297) (assay: Rhodamine-PBP qHTS Assay for Modulators of WT P53-Induced Phosphatase 1 (WIP1) (AID 1347425; note: % of control where 0% means no effect)). Conditions: recombinant WIP1, Rhodamine-PBP phosphate fluorescence, real-time; series mostly up to 57.5 µM; activity change, negative = inhibition: at the top concentration.
How it was run: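 The read-out is the change in Rhodamine-PBP fluorescence (f1 - f0, ex 525/em 598 nm) as Pi is released, read each minute for 11 min. Final reaction: 5 nM WIP1, 10 uM phosphopeptide VEPPL-pS-QETFS, 10 uM Rh-PBP, 50 mM Tris-HCl pH 7.5, 30 mM MgCl2. Compound was preincubated with enzyme for 1 hour at room temperature.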

SMILES | activity change, negative = inhibition
CC(=O)c1ccc2c(c1)N(CCCN1CCC(CCO)CC1)c1ccccc1S2 | -3.4%
CCOC(=O)n1ccn(C)c1=S | 3.24%
CC(=O)OCC(=O)NCCCOc1cccc(CN2CCCCC2)c1 | 11.6%
Cc1cc(=O)n(-c2ccccc2)n1C | 0.541%
CCN(CC)CCNC(=O)COc1ccc(Cl)cc1 | 12.2%
CC(O)C(=O)O (stereo not drawn) | -4.99%
CN(C)CCOc1ccccc1Cc1ccccc1 | 15.7%
CCCCCCCCCCCCCCCC[N+](C)(C)CC | 9.42%
CC(C)(CO)[C@@H](O)C(=O)NCCCO | 7.72%
Oc1cc(O)c2c(c1)O[C@H](c1ccc(O)c(O)c1)[C@H](O)C2 | -25.7%
CCN1CCN(c2cc3c(cc2F)c(=O)c(C(=O)O)cn3C2CC2)CC1 | 16.4%
CN(C)CC/C=C1\c2ccccc2Sc2ccc(Cl)cc21 | 37.7%
CN=C(NC#N)Nc1ccc(C2=NNC(=O)CC2C)cc1 (stereo not drawn) | 6.49%
C#C[C@]1(O)CC[C@H]2[C@@H]3CCc4cc(OC5CCCC5)ccc4[C@H]3CC[C@@]21C | 23.3%
O=c1[nH]c(=O)n([C@H]2C[C@H](O)[C@@H](CO)O2)cc1C(F)(F)F | 9.01%
Cc1cc2c(cc1CC(=O)c1sccc1S(=O)(=O)Nc1onc(C)c1Cl)OCO2 | -24.8%
CC(=O)[C@H]1CC[C@H]2[C@@H]3C[C@H](C)C4=CC(=O)CC[C@]4(C)[C@H]3[C@@H](O)C[C@]12C | 24.6%
CCCC(=O)O[C@]1(C(=O)CO)CC[C@H]2[C@@H]3CCC4=CC(=O)CC[C@]4(C)[C@H]3[C@@H](O)C[C@@]21C | 1.47%

SMILES | activity change, negative = inhibition
CC(=O)Oc1ccc(C(c2ccc(OC(C)=O)cc2)c2ccccn2)cc1 | -17.8%
C#C[C@]1(OC(C)=O)CC[C@H]2[C@@H]3CCC4=C[C@@H](OC(C)=O)CC[C@@H]4[C@H]3CC[C@@]21C | -17%
CN1[C@@H]2CC[C@H]1CC(OC(=O)c1c[nH]c3ccccc13)C2 (stereo partly drawn) | 7.57%
CCCCN1CCCC1C(=O)Nc1c(C)cc(C)cc1C (stereo not drawn) | 4.25%
O=C(O)CNC(=O)c1ccccc1 | 15.2%
COc1ccc(CCN2CCC(Nc3nc4ccccc4n3Cc3ccc(F)cc3)CC2)cc1 | 21.1%
CCCCCCCCCCCCCCNCCO | 46.9%
C[C@H]1[C@H](NC(=O)/C(=N/OC(C)(C)C(=O)O)c2csc(N)n2)C(=O)N1S(=O)(=O)O (stereo in doubt) | 1.18%
CC[C@@H](CO)NCCN[C@@H](CC)CO | 7.65%
C[C@]12C=CC(=O)C=C1[C@@H](F)C[C@@H]1[C@@H]2[C@@H](O)C[C@@]2(C)[C@H]1CC[C@]2(O)C(=O)CO | 11.2%
CCN(CC)CCOc1ccc(C(O)(Cc2ccc(Cl)cc2)c2ccc(C)cc2)cc1 (stereo not drawn) | 33.8%
C[C@]12CC[C@H]3[C@@H](CCC4=CC(=O)CC[C@@]43C)[C@@H]1CC[C@@H]2C(=O)CO | 14.1%
CCCCC(=O)O[C@]1(C(=O)CO)CC[C@H]2[C@@H]3CCC4=CC(=O)CC[C@]4(C)[C@H]3[C@@H](O)C[C@@]21C | 3.32%
COc1cc(C(=S)N2CCOCC2)cc(OC)c1OC | 4.34%
O=C(CCCN1CCC(O)(c2ccc(Br)cc2)CC1)c1ccc(F)cc1 | 16.8%
Cc1cccc(C)c1NC(=O)CN1CCN(CCCC(c2ccc(F)cc2)c2ccc(F)cc2)CC1 | 10.4%
CN(C)CCCOc1nn(Cc2ccccc2)c2ccccc12 | -14.7%
Nc1ccc(/C=C/c2ccc(N)cc2S(=O)(=O)O)c(S(=O)(=O)O)c1 | 11.7% [at 0.575 µM]
